Hits are enriched below; roughly 14% of the tested compounds scored in any of these assays.
MARV entry inh – blocks Marburg virus binding to or entry into cells | Marburg virus pseudotyped entry inhibition, cell reporter | Potency, µM (series often up to 37.8 µM), hits mostly inhibitors | actives 1.8% (n = 300,000) | AID 540276; calls by dose curve; tested in HEK293 cells
HCV inh – HCV inhibition; Huh7.5.1 HCVcc-Cre infection, luciferase reporter, 44 h; Potency, µM (doses to about 41.8 µM), most hits filed as inhibitors; actives 3.4% (n = 340,000)
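A cell-based infection assay in which seeded cells (1,000 per well) receive test compound after 4 h, are inoculated with HCVcc-Cre at approximately 0.5 moi, and are incubated 44 h before luminescence detection.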
Pf growth 96h – P. falciparum growth inhibition at 96 hour, primary screen for plastid delayed-death inhibitors; P. falciparum luciferase reporter growth, 96 h; Potency, µM (series often up to 28.7 µM), usual class: inhibitors; actives 6.9% (n = 320,000); AID 504834
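Compounds incubated with erythrocytes infected by luciferase-expressing P. falciparum (2% hematocrit, 0.05% parasitemia final) for 96 hours, 37 C in 5% CO2. Growth inhibition scored as decreased luciferase luminescence.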
Pf growth 48h – inhibits P. falciparum growth in the first generation, 48 h; P. falciparum luciferase growth in erythrocytes, 48 h; Potency, µM (series often up to 28.7 µM), most hits filed as inhibitors; AID 504832; actives 5.9% (n = 310,000)
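Luciferase-expressing P. falciparum in infected erythrocytes (2% hematocrit, 0.1% parasitemia final) in RPMI 1640/0.5% Albumax were exposed to compound for 48 hours at 37 C, 5% CO2; growth read as luminescence.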
LASV entry inh – blocks Lassa virus binding to or entry into cells; AID 540256; Potency, µM (top dose mostly 37.9 µM), actives largely listed as inhibitors; Lassa virus pseudotype entry inhibition, cell reporter; actives 1.2% (n = 300,000); calls by dose curve; tested in HEK293 cells; note: nearly all actives have a fitted effect of over 50% in size
HCMV antiviral – inhibitors of human cytomegalovirus. HFF cells, HCMV-luciferase reporter, 72 h; stronger effect = lower value. activity change, negative = inhibition, % at 57.5 µM. actives 4.5% (n = 410,000). AID 1259415; in the data active = activity change below about -60%; inconclusive = no clear call, values can overlap the other calls; inactive = above about -39%
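Inhibition of viral replication was scored as loss of reporter luminescence in HFFs infected with HCMV-luciferase (MOI 1 PFU/cell) for 72 h; compounds tested at 2 doses, normalized to buffer and Salinomycin controls.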
Hits are given with their value; – = inactive; ? = inconclusive; · = no result shown; [ ] = another dose, or the depositor's remark. Unless noted, calls come from the whole dose curve; as a rule, active = well fitted inhibition curve with a large enough effect; inconclusive = small, poorly fitted or top-dose-only effect, or another doubt; inactive = no such curve, though single readings can be large or run the other way.

SMILES	MARV entry inh	HCV inh	Pf growth 96h	Pf growth 48h	LASV entry inh	HCMV antiviral
Cc1ccccc1NC(=O)COC(=O)c1ccc(S(C)(=O)=O)c([N+](=O)[O-])c1	9.2µM	?	–	–	20.6µM	-93.5
OCCN1CCN(CC(O)COc2ccc(Cl)cc2)CC1 (stereo not drawn)	–	–	–	–	–	–
COC(=O)[C@@]1(Cc2ccc(OC)cc2)[C@H]2c3cc(C(=O)N4CCCC4)n(Cc4ccc(OC)c(OC)c4)c3C[C@H]2CN1C(=O)c1ccccc1	–	–[8.37 µM]	1.5µM	?	?	–
O=C(NC(=S)NNC(=O)c1ccccc1O)c1ccc(F)cc1	?	–	–	–	–	–
Cc1ccccc1CN1C(=O)c2ccccc2S(=O)c2ccc(C(=O)NCCCN3CCOCC3)cc21 (stereo not drawn)	·	?	1.5µM	?	·	–
Cc1ccc(C(=O)N2CC(=O)Nc3ccc(F)cc3C2c2ccccc2)cc1[N+](=O)[O-] (stereo not drawn)	?	–	?	9.28µM	?	?
CCC(=O)Nc1ccc(C(=O)N/N=C/c2cccnc2)cc1	–	–	–	–	–	–
CC(=O)N1CCOc2cc(S(=O)(=O)NCc3ccc(C)cc3)c(Cl)cc21	·	·	·	·	–	–
CCCn1ccc2c(OCC(=O)Nc3ccc(C(F)(F)F)cc3)cccc2c1=O	·	·	·	·	–	–
COc1cccc(CNC(=O)[C@H]2CCCN2C(=O)[C@H]2CCCN2C(=O)c2ccc(C)cc2)c1	·	·	·	·	·	–
COc1ccc(C2CC(c3cccs3)=NN2C(=O)CSc2nc(=O)n3cc(C)ccc3n2)cc1 (stereo not drawn)	–	?	8.3µM	10µM	–	–
COC(=O)C1=C(C)N(Cc2cccc(C(F)(F)F)c2)C(=NCc2ccc3c(c2)OCO3)NC1c1ccc(F)cc1 (stereo not drawn)	·	·	·	·	·	-85
O=C(COc1ccccc1)Nc1ccc(-c2nnc(-c3ccco3)o2)cc1	–	–	·	–	–	–
O=C(COc1ccc(Br)cc1CNC1CCCC1)Nc1ccccc1	1.8µM	?	–	13µM	–	–
COc1ccc(CNCC(O)(c2ccccc2)c2ccc(Cl)cc2)cc1 (stereo not drawn)	?	?	2.33µM	2.33µM	–	?
CC(=O)OC(C(=O)NC1CCCCC1)c1cccc(F)c1 (stereo not drawn)	·	–	–	–	·	–
O=C(N/N=C/c1ccc(OC2CSC2)cc1)c1ccccc1	–	–	?	11.7µM	–	–
Cc1nnc(SCC(=O)N(C)c2ccccc2)n1Cc1ccccc1	–	–	?	–	–	?
CSC1=NC2(CCN(C(=O)NC3CCCCC3)CC2)N=C1c1ccc(C)c(C)c1	·	·	·	·	?	–
CC(C)Oc1ccc(S(=O)(=O)N2CCOCC2)cc1NC(=O)C(C)Oc1ccc(F)cc1 (stereo not drawn)	–	?	?	13.1µM	–	?
Cc1ccccc1NC(=O)CCn1nc(-c2ccc(Cl)cc2)c2ccccc2c1=O	–	·	·	·	?	–
O=C(Nc1ccon1)c1cc2c(s1)CCCCCC2	?	?	·	3.7µM	?	–
COc1ccc(-c2nc(-c3ccc(Br)o3)no2)cc1OC	·	?	?	–	·	–
O=S(=O)(c1ccccc1)c1nc(-c2ccco2)oc1Nc1ccccc1	–	–	?	?	?	-62
O=C(CCc1ccccc1)Nc1ccc(S(=O)(=O)N2CCOCC2)cc1	–	–	–	?	–	–
SMILES	MARV entry inh	HCV inh	Pf growth 96h	Pf growth 48h	LASV entry inh	HCMV antiviral
O=C(c1ccc2c(c1)C(=O)NC2=O)c1ccc2c(c1)C(=O)NC2=O	·	·	·	·	·	–
CCOC(=O)c1cnc2c(OC)cccc2c1N1CCN(c2ccc(OC)cc2)CC1	–	?	–	12µM	?	–
C/C(=N\NC(=O)C1COc2ccccc2O1)c1cccs1 (stereo not drawn)	–	–	–	·	–	-60.2
O=C(NCc1ccco1)c1ccc2nc([C@@H]3O[C@H](CO)[C@H](O)[C@H](O)[C@H]3O)[nH]c2c1	·	·	·	·	·	–
CC(C)(C)c1nc(CN2CCOCC2)ccc1O	–	–	–	?	–	–
O=C(c1cccc(F)c1)N1CC(=O)N2[C@H](CO)[C@@H](c3ccc(Br)cc3)[C@@H]2C1	·	·	·	·	·	–
Cc1ccc(-n2ncc3c(NCCCn4ccnc4)ncnc32)cc1	·	·	·	·	?	–
CC(=O)Nc1c2c(nn1-c1ccc(C)cc1C)CSC2	–	–	10µM	?	–	–
O=C1C(=O)N(c2ccccc2)C(c2ccccc2[N+](=O)[O-])/C1=C(\O)c1ccccc1 (stereo not drawn)	–	–	–	–	–	–
CN(CC(=O)Nc1ccc(Cl)c(C(F)(F)F)c1)C(=O)c1ccc(OCC2CCCO2)cc1 (stereo not drawn)	?	10µM	?	–	?	-73
